Experimental data taken from PubChem BioAssay (NCI).
About 83,000 compounds went through this panel and 20% of them were active in at least one assay; those are over-represented in the sample as a whole.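 Single-dose data. Exposure time 48 hours. Values below 10 considered active.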 Values without a mark were called inactive. Active and inactive are the calls of the source.

What was measured:
Experiment in all cases: NCI-60 one-dose screen, 48 h (100 = growth as untreated, 0 = no growth, -100 = all killed)
NCI-H226 lung = details: 10 µM
NCI-H322M lung = details: 10 µM unless noted
HOP-62 NSCLC = details: 10 µM unless noted
NCI-H460 lung = details: 10 µM unless noted
HOP-92 NSCLC = details: 10 µM unless noted
A549/ATCC NSCLC = details: 10 µM unless noted
786-0 renal = details: 10 µM unless noted
NCI-H522 lung = details: 10 µM
COLO 205 colon = details: 10 µM unless noted

Row | Structure (SMILES) | growth (NCI-H226 lung) | growth (NCI-H322M lung) | growth (HOP-62 NSCLC) | growth (NCI-H460 lung) | growth (HOP-92 NSCLC) | growth (A549/ATCC NSCLC) | growth (786-0 renal) | growth (NCI-H522 lung) | growth (COLO 205 colon)
1 | CN1CCc2c(Sc3ccc(C(=O)NO)cc3)c3ccccc3n2C1 | 62.1% | 67.8% | 66.8% | 40.3% | 52.6% | 52.1% | 75.3% | – | –
2 | O=C1/C(=C/c2ccc(F)cc2)CN(Cc2cn(CCNc3ccnc4cc(Cl)ccc34)nn2)C/C1=C\c1ccc(F)cc1 | -62.3% (active) | -0.345% (active) | -55.3% (active) | -42.8% (active) | -50.5% (active) | -31.3% (active) | -66.2% (active) | -75.4% (active) | -53.4% (active)
3 | C[C@@H](Oc1cc(-c2cnn(C3CC4(CCCNC4)C3)c2)cnc1N)c1c(Cl)ccc(F)c1Cl (stereo partly drawn) | 58.8% | 58.9% | 54% | 0.489% (active) | -7.41% (active) | – | 25.2% | 23.6% | -30.9% (active)
4 | COc1c(Cl)ccc2c(-c3nc4cc(Cl)c(F)cc4s3)cc(=O)oc12 | 94.8% | 106% | 86.6% | 99.2% | – | 78% | -43.3% (active) | -78.2% (active) | 124%
5 | COc1cc(NC(=O)COc2ccccc2)c(C(N)=O)cc1OC | 76.5% | 40.1% | 30.5% | 7.91% (active) | – | 20.5% | 44.4% | -9.94% (active) | 8.28% (active)
6 | COc1cc(/C=C/C(=O)C2=C(/C=C/c3ccc(O)c(OC)c3)NC(=O)NC2c2ccc(O)c(OC)c2)ccc1O (stereo not drawn) | 91.8% | 102% | 123% | 89.1% | 88.9% | 78.9% | 100% | – | –
7 | COC(=O)CCC(=O)c1ccccc1 | 115% | 119% | 116% | 106% | – | 95.4% | 94.7% | 106% | 115%
8 | COc1cccc(C2C3=C(COC3=O)N(CCO)c3cc4c(cc32)CCC4)c1 (stereo not drawn) | 13.4% | 30.3% | 19.2% | 1.42% (active) | 48.2% | 12.1% | 0.563% (active) | -50.4% (active) | -78.5% (active)
9 | COc1cccc(C2C3=C(COC3=O)N(CCO)c3cc4c(cc32)OCO4)c1 (stereo not drawn) | 51.6% | 48.9% | 30.4% | 12.3% | 65.7% | 25.9% | 18.5% | -39.4% (active) | -27.1% (active)
10 | OC[C@@H](O)[C@@H](O)CO | 98.6% | 105% | 126% | 107% | 101% | – | 104% | 96.6% | 111%
11 | COc1cc(C2C3=C(COC3=O)N(CCO)c3cc4c(cc32)OCO4)cc(OC)c1O (stereo not drawn) | 61.7% | 52.5% | 41.7% | 16.1% | 66% | 52.1% | 20% | -40.7% (active) | 7.23% (active)
12 | Clc1ccc(C2=NN(c3ccccc3)[C@H](c3cn(-c4ccccc4)nc3-c3ccccc3)C2)cc1 | 96.1% | 101% | 108% | 108% | – | 97.8% | 103% | 91.5% | 114%
13 | Cn1c2ccccc2c2nn(Cc3ccccc3)c(=O)nc21 | 86.6% | 113% | 94.2% | 102% | – | 105% | 108% | 103% | 119%
14 | O=C1/C(=C/c2ccc(Cl)cc2)CN(Cc2cn(CCCNc3ccnc4cc(Cl)ccc34)nn2)C/C1=C\c1ccc(Cl)cc1 | -81.4% (active) | -28.9% (active) | -69.4% (active) | -67.6% (active) | -65.3% (active) | -62.9% (active) | -74.4% (active) | -92.8% (active) | -61.3% (active)
15 | C[C@H]1C(=O)C23CCC1C[C@@]21O[C@@H]2C(C)(C)C=CC(=O)C23COC1=O | 94.2% | 105% | 101% | 101% | 114% | 83.9% | 109% | 93.2% | 105%
16 | Cc1nc2cc(Nc3nc(Nc4ccc(F)cc4)nc(N4CCCC4)n3)ccc2n1Cc1ccccc1 | -17.1% (active) | 21.4% | -22.5% (active) | -30.4% (active) | -12.3% (active) | -0.672% (active) | -21.7% (active) | -4.13% (active) | -72.6% (active)

Row | Structure (SMILES) | growth (NCI-H226 lung) | growth (NCI-H322M lung) | growth (HOP-62 NSCLC) | growth (NCI-H460 lung) | growth (HOP-92 NSCLC) | growth (A549/ATCC NSCLC) | growth (786-0 renal) | growth (NCI-H522 lung) | growth (COLO 205 colon)
17 | Cc1nc(NC(=O)COc2cccc(/C=C3\COc4ccccc4C3=O)c2)sc1C | 83.2% | 58.6% | 71.9% | 9.93% (active) | -20.3% (active) | 30.1% | 72.1% | -49.6% (active) | 16.6%
18 | NC(=O)c1cc(I)ccc1NC(=O)COc1ccc(Cl)cc1Cl | 103% | 98.5% | 87.2% | 103% | – | 90.4% | 89.9% | 75.7% | 101%
19 | C[C@@H](Oc1cc(-c2cnn(C3CC4(CCNCC4)C3)c2)cnc1N)c1c(F)ccc(Cl)c1Cl | 65.5% | 44.4% | 28.4% | -11.7% (active) | -18.8% (active) | -14.4% (active) | -2.08% (active) | -0.334% (active) | –
20 | O=c1ccc2ccccc2o1 | 102% | 115% | 108% | 114% | – | 94% | 105% | 94.3% | 114%
21 | COC(=O)c1ccc(C(=O)Nc2ccccc2N)cc1 | 73.9% | 66.5% | 95% | 63.3% | – | 94.7% | 80.8% | 75.1% | 106%
22 | Cc1ccc(C)c2c1sc1nc3nc4sc5ccccc5n4c(=N)c3c(=O)n12 | 115% | 120% | 97.3% | 95.5% | 72.3% | 111% | 100% | 116% | 109%
23 | Clc1ccc2c(N3CCN(c4ccnc(NC5CCCCC5)n4)CC3)ccnc2c1 | 80.7% | 98.8% | 51.7% | 32% | 40.6% | 54.4% | 49.4% | 71.3% | -1.41% (active)
24 | CC(C)NCC(O)COc1ccc(CCOCC2CC2)cc1 (stereo not drawn) | 90.7% | 106% | 104% | 108% | – | 99.5% | 100% | 118% | 116%
25 | O=C1C(Cl)=C(NCCCN2CCOCC2)C(=O)c2ccccc21 | 107% | 98.5% | 120% | 99.2% | 106% | 98.8% | 113% | 89.9% | 86.9%
26 | COc1ccc(/C=C2\CN(Cc3cn(CCCNc4ccnc5cc(Cl)ccc45)nn3)C/C(=C\c3ccc(OC)cc3)C2=O)cc1 | 96.7% | 80.1% | 63.6% | 86.3% | 53.8% | – | 76.3% | 87.9% | 81.6%
27 | NC1=NC(c2ccccc2OS(=O)(=O)c2ccc(Br)cc2)n2c(nc3ccccc32)N1 (stereo not drawn) | 102% | 101% | 75.2% | 97.6% | -1.3% (active) | 95.9% | – | 82% | 91.8%
28 | Cc1nc(NN)c([N+](=O)[O-])c(NN)n1 | 106% | 110% | 110% | 103% | 102% | 100% | 104% | 108% | 118%
29 | FC(F)(F)c1cc(CNc2ncc(Br)c(Cl)n2)cc(C(F)(F)F)c1 | 90.3% | – | 90.2% | 107% | 84.3% | 101% | 90.4% | 74.2% | 98.4%
30 | C[C@@H](Oc1cc(-c2cnn(C3CC4(CNC4)C3)c2)cnc1N)c1c(Cl)ccc(F)c1Cl | 65.9% | 72.1% | – | 15.9% | 0.0528% (active) | 19.6% | 53% | 69.1% | 5.17% (active)
31 | CSc1ccc(OC(C)=O)cc1C | 98.3% | – | 79.4% | 104% | 97.2% | 101% | 98.1% | 105% | 104%
